Assay results as given in PubChem BioAssay.
Potency and affinity values are given separately. Records with an inconclusive call do not appear. Activity calls are given as the source filed them. Unless noted, how the calls were made is not given here.

Legend:
[1] = cytotoxicity in PAX8-dependent RMG-1 cells, dose response, cell-based, cherry-pick (AID 687029;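 active means signal drop whose fitted half-maximal concentration is at most twice the top valid dose, in every test run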;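 further: cells exposed to compound for 96 hours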)
[2] = cytotoxicity in IOSE-T80 ovarian epithelial cells, dose response, selectivity assay for PAX8 inhibitor project, cell-based, cherry-pick (AID 687032;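 active means fitted half-maximal concentration for viability loss no higher than twice the top valid dose, in every repeat run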;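 further: cells exposed to compound for 96 h before reading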)
[3] = inhibitors of CMV-promoter luciferase reporter, dose response, counter-screen for Pax8 inhibitor project, cell-based, HEK293, luminescence, dry powder (AID 743020;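 active means signal-lowering compounds whose fitted half-maximal concentration is at or below twice the top tested dose in every run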;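 further: HEK293 cells stably expressing the CMV luciferase reporter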)
[4] = non-specific cell cytotoxicity, dose response, cytotoxicity control for PAX8 inhibitor project, plate reader, dry powder samples (AID 743021)
[5] = IGROV1 ovarian cancer cell cytotoxicity, dose response, PAX8 inhibitor project, plate reader, dry powder samples (AID 743043);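 further: more negative means fewer viable cells or more cytotoxicity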
[6] = IOSE-T80 ovarian epithelial cell cytotoxicity, dose response, cytotoxicity control for PAX8 inhibitor project, plate reader, dry powder samples (AID 743045);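 further: more negative values mean more cell killing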
[7] = A2780 ovarian cancer cell cytotoxicity, dose response, cytotoxicity control, plate reader, dry powder samples (AID 743046)
[8] = cytotoxicity in OVCAR8 ovarian cancer cells, dose response, PAX8 project, cell-based, plate reader, dry powder samples (AID 743197)

Measured: outcome

C[C@H](CO)N1C[C@H](C)[C@H](CN(C)S(=O)(=O)c2ccc(Cl)cc2)OCCCC[C@H](C)Oc2ccc(NS(=O)(=O)c3ccc(Cl)cc3)cc2C1=O
inactive: [1] | [2] | [3] | [4] | [5] | [6] | [7]

C[C@@H]1CCCCO[C@@H](CN(C)S(=O)(=O)c2ccc(F)cc2)[C@H](C)CN([C@H](C)CO)C(=O)c2cc(NS(=O)(=O)c3ccc(Cl)cc3)ccc2O1
inactive: [1] | [2] | [3] | [4] | [5] | [6] | [7]

C[C@@H]1CCCCO[C@H](CN(C)Cc2ccc(C(F)(F)F)cc2)[C@H](C)CN([C@H](C)CO)C(=O)c2cc(NC(=O)c3ccccc3)ccc2O1
inactive: [1] | [2] | [3] | [4] | [5] | [6] | [7]

C[C@@H]1CN([C@H](C)CO)S(=O)(=O)c2ccc(C#CC3CCCC3)cc2O[C@H]1CN(C)Cc1cccnc1
inactive: [1] | [2] | [3] | [4] | [5] | [6] | [7]

C[C@@H]1CN([C@H](C)CO)C(=O)CCCn2cc(nn2)CO[C@H]1CN(C)C(=O)Nc1ccc(-c2cccs2)cc1
inactive: [1] | [2] | [3] | [4] | [5] | [6] | [7]

Cc1ccc(S(=O)(=O)N(C)C[C@H]2Oc3cc(C#Cc4ccncc4)ccc3S(=O)(=O)N([C@H](C)CO)C[C@H]2C)cc1
inactive: [1] | [2] | [3] | [4] | [5] | [6] | [7]

C[C@@H]1CCCCO[C@H](CN(C)Cc2ccccc2)[C@@H](C)CN([C@@H](C)CO)C(=O)c2cc(NC(=O)Nc3ccc(C(F)(F)F)cc3)ccc2O1
inactive: [1] | [2] | [3] | [4] | [5] | [6] | [7]

C[C@@H]1CCCCO[C@H](CN(C)C(=O)Nc2ccc(C(F)(F)F)cc2)[C@@H](C)CN([C@@H](C)CO)C(=O)c2cc(NC(=O)Nc3ccc(C(F)(F)F)cc3)ccc2O1
inactive: [1] | [2] | [3] | [4] | [5] | [6] | [7]

C[C@@H]1CN([C@H](C)CO)C(=O)c2cc(NC(=O)Cc3ccccc3)ccc2O[C@@H](C)CCCCO[C@@H]1CN(C)Cc1ccc(C(F)(F)F)cc1
inactive: [1] | [2] | [3] | [4] | [5] | [6] | [7]

COc1ccc(-c2ccc3c(c2)[C@@H]2[C@@H](CCN2S(=O)(=O)c2ccc(OC)cc2)[C@@H](CO)N3C)cc1
inactive: [1] | [2] | [3] | [4] | [5] | [6] | [7]

COc1ccc(S(=O)(=O)Nc2ccc3c(c2)CC(=O)N([C@@H](C)CO)C[C@@H](C)[C@H](CN(C)Cc2ccc(C(F)(F)F)cc2)O3)cc1
inactive: [1] | [2] | [3] | [4] | [5] | [6] | [7]

C[C@H](CO)N1C[C@H](C)[C@@H](CN(C)S(=O)(=O)c2cccc(F)c2)OCc2ccccc2-c2c(n(C)c3ccccc23)C1=O
inactive: [1] | [2] | [3] | [4] | [5] | [6] | [7]

C[C@@H]1CCCCO[C@H](CN(C)Cc2ccc(C(F)(F)F)cc2)[C@H](C)CN([C@@H](C)CO)C(=O)c2cc(NS(=O)(=O)c3ccc(Cl)cc3)ccc2O1
inactive: [1] | [2] | [3] | [4] | [5] | [6] | [7]

O=C(C[C@@H]1C[C@@H]2c3cc(NC(=O)Cc4ccncc4)ccc3O[C@@H]2[C@H](CO)O1)NCc1ccc(-c2ccccc2)cc1
inactive: [1] | [2] | [3] | [4] | [5] | [6] | [7] | [8]

C[C@@H]1CN([C@H](C)CO)C(=O)c2cc(NC(=O)Nc3ccc(F)cc3)ccc2O[C@@H](C)CCCCO[C@@H]1CN(C)Cc1ccc(Cl)c(Cl)c1
inactive: [1] | [2] | [3] | [4] | [5] | [6] | [7]

COc1ccc2c3c(n(C)c2c1)[C@@H](CO)N(C(=O)Nc1ccc(F)cc1)CC31CCN(S(=O)(=O)c2cccc(C)c2)CC1
inactive: [1] | [2] | [3] | [4] | [5] | [6] | [7] | [8]

C[C@@H]1CN([C@H](C)CO)C(=O)c2cccc(NC(=O)Nc3cccc4ccccc34)c2O[C@@H]1CN(C)S(=O)(=O)c1ccc(Cl)cc1
inactive: [1] | [2] | [3] | [4] | [5] | [6] | [7]

C[C@@H]1CCCCO[C@@H](CN(C)C(=O)c2ccccc2)[C@H](C)CN([C@H](C)CO)C(=O)c2cc(NC(=O)Nc3ccc(C(F)(F)F)cc3)ccc2O1
inactive: [1] | [2] | [3] | [4] | [5] | [6] | [7]

C[C@@H]1CCCCO[C@@H](CN(C)C(=O)Nc2ccc(C(F)(F)F)cc2)[C@H](C)CN([C@H](C)CO)C(=O)c2cc(NS(=O)(=O)c3ccc(Cl)cc3)ccc2O1
inactive: [1] | [2] | [3] | [4] | [5] | [6] | [7]

COc1cccc(C#Cc2ccc3c(c2)O[C@@H](CN(C)C(=O)c2ccccn2)[C@H](C)CN([C@@H](C)CO)S3(=O)=O)c1
inactive: [1] | [2] | [3] | [4] | [5] | [6] | [7]

C[C@H]1CN([C@@H](C)CO)S(=O)(=O)c2ccc(C#Cc3ccncc3)cc2O[C@H]1CN(C)C(=O)C1CCCCC1
inactive: [1] | [2] | [3] | [4] | [5] | [6] | [7]

O=C(Nc1ccc(C(F)(F)F)cc1)Nc1ccc2c(c1)[C@@H]1C[C@H](CC(=O)N3CCc4ccccc4C3)O[C@H](CO)[C@@H]1O2
inactive: [1] | [2] | [3] | [4] | [5] | [6] | [7]

C[C@@H]1CN([C@H](C)CO)C(=O)c2cc(NC(=O)Nc3ccc(C(F)(F)F)cc3)ccc2O[C@@H](C)CCCCO[C@H]1CN(C)C(=O)NC1CCCCC1
inactive: [1] | [2] | [3] | [4] | [5] | [6] | [7]

COCC(=O)N1CCCCN2[C@H](C1)[C@@H](c1ccc(-c3ccc(C)cc3)cc1)[C@@H]2CO
inactive: [1] | [2] | [3] | [4] | [5] | [6] | [7] | [8]

C[C@H](CO)N1C[C@H](C)[C@H](CN(C)Cc2ccc(C(F)(F)F)cc2)OCCCC[C@H](C)Oc2ccc(NC(=O)NC3CCCCC3)cc2C1=O
inactive: [1] | [2] | [3] | [4] | [5] | [6] | [7]

CC(C)CC#Cc1ccc2c(c1)O[C@H](CN(C)S(=O)(=O)c1ccc(F)cc1)[C@@H](C)CN([C@@H](C)CO)S2(=O)=O
inactive: [1] | [2] | [3] | [4] | [5] | [6] | [7]

C[C@H]1CCCCO[C@H](CN(C)Cc2ccc(C(F)(F)F)cc2)[C@@H](C)CN([C@@H](C)CO)C(=O)c2cc(NS(=O)(=O)c3ccc(F)cc3)ccc2O1
inactive: [1] | [2] | [3] | [4] | [5] | [6] | [7]

CC(C)NC(=O)N(C)C[C@H]1OCCCC[C@@H](C)Oc2ccc(NC(=O)Nc3ccc(C(F)(F)F)cc3)cc2C(=O)N([C@@H](C)CO)C[C@H]1C
inactive: [1] | [2] | [3] | [4] | [5] | [6] | [7]

C[C@H]1CCCCO[C@H](CN(C)S(=O)(=O)c2ccc(F)cc2)[C@@H](C)CN([C@@H](C)CO)C(=O)c2cc(NS(=O)(=O)c3ccc(Cl)cc3)ccc2O1
inactive: [1] | [2] | [3] | [4] | [5] | [6] | [7]

Cc1ccc(S(=O)(=O)Nc2ccc3c(c2)C(=O)N([C@H](C)CO)C[C@@H](C)[C@H](CN(C)C(=O)Nc2cccc4ccccc24)OCCCC[C@@H](C)O3)cc1
inactive: [1] | [2] | [3] | [4] | [5] | [6] | [7]

C[C@@H]1CN([C@H](C)CO)C(=O)c2cc(NC(=O)Nc3ccc(C(F)(F)F)cc3)ccc2O[C@@H](C)CCCCO[C@H]1CN(C)S(=O)(=O)c1ccc(Cl)cc1
inactive: [1] | [2] | [3] | [4] | [5] | [6] | [7]

COc1ccccc1C#Cc1ccc2c(c1)O[C@@H](CN(C)Cc1cncnc1)[C@H](C)CN([C@H](C)CO)S2(=O)=O
inactive: [1] | [2] | [3] | [4] | [5] | [6] | [7]

Cc1ccccc1-c1ccc2c(c1)O[C@H](CN(C)C(=O)Nc1ccc(C(F)(F)F)cc1)[C@@H](C)CN([C@H](C)CO)S2(=O)=O
inactive: [1] | [2] | [3] | [4] | [5] | [6] | [7]

C[C@@H]1CCCCO[C@H](CN(C)Cc2ccc(C(F)(F)F)cc2)[C@H](C)CN([C@@H](C)CO)C(=O)c2cc(NC(=O)c3ccccc3)ccc2O1
inactive: [1] | [2] | [3] | [4] | [5] | [7]

CC(C)(C)S(=O)N1Cc2cc(C(=O)NCCCN3CCOCC3)nc(-c3cccc(C#CCC4CCCC4)c3)c2[C@@H]1CCO (stereo not given in full)
inactive: [1] | [2] | [3] | [4] | [5] | [6] | [8]

C[C@@H]1CN([C@H](C)CO)C(=O)c2cc(NC(=O)Nc3ccc(C(F)(F)F)cc3)ccc2O[C@@H](C)CCCCO[C@H]1CN(C)S(=O)(=O)c1ccccc1
inactive: [1] | [2] | [3] | [4] | [5] | [6] | [7] | [8]
